# For some assays here: Results with a measured potency or affinity are listed apart.
# Key:
# Set-up in all cases: scale not given: direction of the effect not stated beside the values
# [1] = molecular target: Protein translocase subunit SecA (Escherichia coli (strain K12)) (UniProt P10408); assay: Assay to Identify E. coli SecA ATPase Inhibitors; assay type: functional; conditions: 30 µM
# [2] = molecular target: T1, Ubiquitin-activating enzyme e1, putative (Leishmania donovani (strain BPK282A1)) (UniProt E9BSI1); assay: Leishmania donovani Ubiquitin Activating Enzyme (LdE1); assay type: functional; conditions: 30 µM
# T1 sequence (whole entry): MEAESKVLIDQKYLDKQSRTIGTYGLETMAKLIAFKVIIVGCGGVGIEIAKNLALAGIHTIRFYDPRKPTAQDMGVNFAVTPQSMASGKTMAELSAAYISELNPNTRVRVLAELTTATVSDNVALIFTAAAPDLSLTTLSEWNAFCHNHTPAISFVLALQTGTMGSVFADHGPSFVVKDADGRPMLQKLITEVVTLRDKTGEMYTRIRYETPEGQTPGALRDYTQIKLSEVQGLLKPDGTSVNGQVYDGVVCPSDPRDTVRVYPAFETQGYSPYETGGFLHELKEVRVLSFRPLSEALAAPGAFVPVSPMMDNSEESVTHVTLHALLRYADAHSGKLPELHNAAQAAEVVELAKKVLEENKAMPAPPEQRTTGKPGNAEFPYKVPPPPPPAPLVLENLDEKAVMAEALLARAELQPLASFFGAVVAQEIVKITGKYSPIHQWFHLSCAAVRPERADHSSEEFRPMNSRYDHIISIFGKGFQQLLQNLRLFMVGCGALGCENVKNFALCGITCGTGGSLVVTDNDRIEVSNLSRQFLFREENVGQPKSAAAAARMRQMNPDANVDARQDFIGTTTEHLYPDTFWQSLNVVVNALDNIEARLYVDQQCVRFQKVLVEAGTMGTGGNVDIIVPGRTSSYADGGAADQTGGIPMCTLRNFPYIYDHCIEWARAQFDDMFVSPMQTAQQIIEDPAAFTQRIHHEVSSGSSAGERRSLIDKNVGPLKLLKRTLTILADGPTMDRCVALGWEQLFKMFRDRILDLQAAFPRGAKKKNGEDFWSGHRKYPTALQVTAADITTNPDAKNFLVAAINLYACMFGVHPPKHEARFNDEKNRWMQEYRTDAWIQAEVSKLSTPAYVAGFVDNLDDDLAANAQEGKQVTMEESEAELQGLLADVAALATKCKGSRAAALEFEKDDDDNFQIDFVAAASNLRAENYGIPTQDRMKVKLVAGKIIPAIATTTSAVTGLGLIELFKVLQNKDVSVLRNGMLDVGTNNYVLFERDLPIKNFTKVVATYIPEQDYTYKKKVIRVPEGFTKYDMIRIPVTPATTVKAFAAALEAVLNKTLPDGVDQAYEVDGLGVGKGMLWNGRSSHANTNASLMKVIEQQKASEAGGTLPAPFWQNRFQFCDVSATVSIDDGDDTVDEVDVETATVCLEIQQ
# [3] = molecular target: AMP-activated protein kinase, AMPK (Homo sapiens) (UniProt P54646+O43741+P54619+Q9UGJ0+Q9Y478+Q13131+Q9UGI9); assay: AMP-dependent Kinase enzyme assay. An in vitro enzyme assay that detects ADP turnover that is directly proportional to AMPK activity. This uses naive AMPK that is activated during the assay with MK-8722; assay type: functional; conditions: 30 µM
# [4] = molecular target: Sialic acid-binding Ig-like lectin 9 (Homo sapiens) (UniProt Q9Y336); assay: Hs-Siglec9 ALPHAscreen SOP 20170721; conditions: 10 µM
# Trypanosoma cruzi = assay: Trypanosoma cruzi phosphomannomutase and mannose-1-phosphate guanylyltransferase assay; assay type: functional; conditions: 10 µM
# [5] = molecular target: T2, Arginase-2, mitochondrial (Homo sapiens) (UniProt P78540); assay: in vitro enzyme assay to detect the production of urea directly proportional to the activity of Arginase II; assay type: functional; conditions: 33.3 µM; also: in the data most compounds retested in dose-response had high values
# T2 sequence (whole entry): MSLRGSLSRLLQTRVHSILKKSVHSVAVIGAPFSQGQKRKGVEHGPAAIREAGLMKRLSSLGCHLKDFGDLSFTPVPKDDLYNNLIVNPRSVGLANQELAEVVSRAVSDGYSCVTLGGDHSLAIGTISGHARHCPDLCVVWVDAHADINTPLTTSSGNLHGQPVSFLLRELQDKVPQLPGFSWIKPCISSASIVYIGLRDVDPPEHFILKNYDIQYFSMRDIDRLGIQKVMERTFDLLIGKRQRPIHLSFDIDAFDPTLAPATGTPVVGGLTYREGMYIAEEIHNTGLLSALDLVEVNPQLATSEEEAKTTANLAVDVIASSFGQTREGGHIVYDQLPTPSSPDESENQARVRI
# [6] = molecular target: T3, Proteasome subunit beta (Trypanosoma cruzi) (UniProt O96673); assay: Trypanosoma cruzi proteasome chymotrypsin-like activity (TcProtChymo) assay.; also: in the data most compounds retested in dose-response had high values; assay type: functional; conditions: 9.37 µM
# T3 sequence (whole entry): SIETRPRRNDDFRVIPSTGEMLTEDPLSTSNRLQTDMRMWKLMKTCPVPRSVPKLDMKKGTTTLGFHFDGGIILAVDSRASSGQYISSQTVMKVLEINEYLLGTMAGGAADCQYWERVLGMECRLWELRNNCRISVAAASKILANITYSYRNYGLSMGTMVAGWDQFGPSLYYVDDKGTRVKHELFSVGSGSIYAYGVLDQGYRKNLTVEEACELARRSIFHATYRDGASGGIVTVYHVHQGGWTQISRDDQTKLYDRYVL
# Homo sapiens = species on record: Homo sapiens; assay: To identify inhibition of the IFN signalling (Jak-Stat) pathway via expression of an eGFP reporter gene under the control of an IFN-stimulated response element (ISRE) containing MxA promoter.; assay type: functional; conditions: 30 µM
# [7] = molecular target: T4, Tyrosyl-tRNA synthetase, putative (Trypanosoma cruzi (strain CL Brener)) (UniProt Q4DSP6); assay: Trypanosoma cruzi tyrosyl tRNA synthetase (TcYRS) _High Tyrosine SOP; assay type: functional; conditions: 30 µM; also: in the data most compounds retested in dose-response had high values
# T4 sequence (whole entry): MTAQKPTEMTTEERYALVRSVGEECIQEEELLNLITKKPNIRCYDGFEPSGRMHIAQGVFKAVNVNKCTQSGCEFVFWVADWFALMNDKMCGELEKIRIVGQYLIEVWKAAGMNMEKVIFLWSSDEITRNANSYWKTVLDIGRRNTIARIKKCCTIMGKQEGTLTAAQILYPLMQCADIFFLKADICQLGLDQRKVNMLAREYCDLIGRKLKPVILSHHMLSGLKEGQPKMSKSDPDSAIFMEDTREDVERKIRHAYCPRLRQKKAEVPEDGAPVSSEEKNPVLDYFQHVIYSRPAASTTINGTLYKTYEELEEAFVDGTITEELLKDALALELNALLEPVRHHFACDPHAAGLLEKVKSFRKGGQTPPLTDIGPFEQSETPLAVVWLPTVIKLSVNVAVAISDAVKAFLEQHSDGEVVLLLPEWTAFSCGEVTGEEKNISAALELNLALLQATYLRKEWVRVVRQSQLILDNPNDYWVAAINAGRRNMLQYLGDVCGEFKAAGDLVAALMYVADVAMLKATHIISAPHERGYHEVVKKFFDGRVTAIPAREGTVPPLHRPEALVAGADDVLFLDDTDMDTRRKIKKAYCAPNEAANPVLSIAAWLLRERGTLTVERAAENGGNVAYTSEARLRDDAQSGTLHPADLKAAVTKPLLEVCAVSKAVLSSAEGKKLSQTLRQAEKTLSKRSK
# [8] = molecular target: T4, Tyrosyl-tRNA synthetase, putative (Trypanosoma cruzi (strain CL Brener)); assay: Trypanosoma cruzi tyrosyl tRNA synthetase (TcYRS) SOP; assay type: functional; conditions: 30 µM
# [9] = molecular target: Chromo domain-containing protein 1 (Saccharomyces cerevisiae (strain ATCC 204508 / S288c) (Baker's yeast)) (UniProt P32657); assay: ScCHD-1 Enzyme Inhibition Assay; assay type: functional; conditions: 30 µM; also: in the data most compounds retested in dose-response had high values
# Chain of Chromo domain-containing protein 1 (Saccharomyces cerevisiae (strain ATCC 204508 / S288c) (Baker's yeast)) (P32657 whole entry, the tested form may be a part): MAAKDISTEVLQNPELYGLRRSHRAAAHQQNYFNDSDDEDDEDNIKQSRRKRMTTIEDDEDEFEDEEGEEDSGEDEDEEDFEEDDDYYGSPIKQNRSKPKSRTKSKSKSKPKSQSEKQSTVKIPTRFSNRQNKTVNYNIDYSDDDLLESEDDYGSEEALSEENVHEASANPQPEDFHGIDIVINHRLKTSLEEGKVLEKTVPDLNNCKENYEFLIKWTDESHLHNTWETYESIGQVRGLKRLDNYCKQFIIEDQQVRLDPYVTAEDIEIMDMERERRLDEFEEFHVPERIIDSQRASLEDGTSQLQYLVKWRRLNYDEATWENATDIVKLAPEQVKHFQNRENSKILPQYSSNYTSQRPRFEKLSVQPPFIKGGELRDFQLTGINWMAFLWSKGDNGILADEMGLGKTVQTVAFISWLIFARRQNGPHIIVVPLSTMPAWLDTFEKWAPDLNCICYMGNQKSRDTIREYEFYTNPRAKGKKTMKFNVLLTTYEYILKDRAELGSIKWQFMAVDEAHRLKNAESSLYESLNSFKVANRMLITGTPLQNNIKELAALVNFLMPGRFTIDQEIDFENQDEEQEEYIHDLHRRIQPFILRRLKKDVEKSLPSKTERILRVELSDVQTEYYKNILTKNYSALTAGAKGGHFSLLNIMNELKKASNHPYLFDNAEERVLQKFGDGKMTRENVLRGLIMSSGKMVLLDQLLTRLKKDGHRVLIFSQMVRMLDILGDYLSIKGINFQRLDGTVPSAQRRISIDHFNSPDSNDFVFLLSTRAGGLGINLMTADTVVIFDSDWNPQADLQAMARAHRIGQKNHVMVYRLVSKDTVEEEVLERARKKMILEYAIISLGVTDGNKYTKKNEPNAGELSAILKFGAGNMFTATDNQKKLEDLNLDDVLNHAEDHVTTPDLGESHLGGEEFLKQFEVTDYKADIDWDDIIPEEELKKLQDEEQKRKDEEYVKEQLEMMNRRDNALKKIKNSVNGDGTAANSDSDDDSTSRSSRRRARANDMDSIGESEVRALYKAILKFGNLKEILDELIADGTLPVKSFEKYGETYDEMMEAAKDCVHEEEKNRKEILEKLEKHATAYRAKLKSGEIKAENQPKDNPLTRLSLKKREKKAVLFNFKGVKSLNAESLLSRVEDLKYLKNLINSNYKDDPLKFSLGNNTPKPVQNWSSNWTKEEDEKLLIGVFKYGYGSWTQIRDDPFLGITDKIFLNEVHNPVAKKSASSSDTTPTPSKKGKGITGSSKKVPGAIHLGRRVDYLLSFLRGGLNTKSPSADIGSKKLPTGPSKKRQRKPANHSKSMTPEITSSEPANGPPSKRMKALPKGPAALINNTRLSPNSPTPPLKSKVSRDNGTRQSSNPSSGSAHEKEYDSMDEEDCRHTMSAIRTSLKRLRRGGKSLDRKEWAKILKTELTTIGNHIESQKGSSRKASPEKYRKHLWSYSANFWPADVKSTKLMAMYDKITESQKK
# Chain of Protein translocase subunit SecA (Escherichia coli (strain K12)) (P10408 whole entry): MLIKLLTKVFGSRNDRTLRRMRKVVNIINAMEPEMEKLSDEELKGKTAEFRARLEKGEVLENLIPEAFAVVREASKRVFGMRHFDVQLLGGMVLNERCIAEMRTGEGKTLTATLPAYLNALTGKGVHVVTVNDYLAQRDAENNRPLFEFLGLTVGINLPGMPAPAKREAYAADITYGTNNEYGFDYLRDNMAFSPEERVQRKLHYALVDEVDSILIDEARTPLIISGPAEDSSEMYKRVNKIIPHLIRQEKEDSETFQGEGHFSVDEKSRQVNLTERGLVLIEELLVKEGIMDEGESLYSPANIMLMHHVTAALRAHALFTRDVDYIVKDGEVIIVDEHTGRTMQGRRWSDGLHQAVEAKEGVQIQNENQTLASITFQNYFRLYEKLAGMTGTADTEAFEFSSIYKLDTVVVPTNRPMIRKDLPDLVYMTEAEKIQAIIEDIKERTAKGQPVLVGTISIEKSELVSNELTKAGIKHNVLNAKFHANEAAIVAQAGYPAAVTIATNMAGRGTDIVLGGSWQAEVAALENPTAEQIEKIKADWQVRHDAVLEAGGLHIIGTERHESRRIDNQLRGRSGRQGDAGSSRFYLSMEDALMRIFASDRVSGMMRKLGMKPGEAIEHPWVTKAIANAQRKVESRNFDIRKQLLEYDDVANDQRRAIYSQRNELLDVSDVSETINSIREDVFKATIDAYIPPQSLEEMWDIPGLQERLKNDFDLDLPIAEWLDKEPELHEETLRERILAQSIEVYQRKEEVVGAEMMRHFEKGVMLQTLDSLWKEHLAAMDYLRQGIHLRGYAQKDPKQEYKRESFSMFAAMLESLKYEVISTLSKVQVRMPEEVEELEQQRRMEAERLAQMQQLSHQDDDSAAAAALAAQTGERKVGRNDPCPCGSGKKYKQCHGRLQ
# Chain of Sialic acid-binding Ig-like lectin 9 (Homo sapiens) (Q9Y336 whole entry): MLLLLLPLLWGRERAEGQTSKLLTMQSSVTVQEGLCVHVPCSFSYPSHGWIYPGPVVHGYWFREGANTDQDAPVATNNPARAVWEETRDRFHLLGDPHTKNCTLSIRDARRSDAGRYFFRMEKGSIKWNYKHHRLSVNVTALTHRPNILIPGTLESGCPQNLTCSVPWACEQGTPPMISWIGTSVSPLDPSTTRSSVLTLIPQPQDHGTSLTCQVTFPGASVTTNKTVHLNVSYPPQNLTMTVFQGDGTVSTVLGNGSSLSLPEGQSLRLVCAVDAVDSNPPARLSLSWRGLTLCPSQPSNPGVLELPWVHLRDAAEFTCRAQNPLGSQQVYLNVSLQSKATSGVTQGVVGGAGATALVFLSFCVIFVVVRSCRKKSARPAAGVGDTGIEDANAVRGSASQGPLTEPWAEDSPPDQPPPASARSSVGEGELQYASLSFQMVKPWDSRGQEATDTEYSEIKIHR
SMILES,Percent Effect [1] [%],Percent Effect [2] [%],Percent Effect [3] [%],Percent Effect [4] [%],Percent Effect (Trypanosoma cruzi) [%],Percent Effect [5] [%],Percent Effect [6] [%],Percent Effect (Homo sapiens) [%],Percent Effect [7] [%],Percent Effect [8] [%],Percent Effect [9] [%]
Cc1cccc(CS(=O)(=O)CC(=O)NCCCOC(C)C)c1,-4.74,18.2,-13.1,5.88,9.74,3.92,4.05,23.9,7.77,24.4,-10.7
CSc1nccn1-c1cccc(C(=O)NCc2nnc(C)n2C)c1,-3.63,13.2,-0.262,12.6,4.01,1.08,3.98,15.6,6.4,23.5,-2.71
CC(C)(C)c1noc(CN2CCN(C(=O)c3cccs3)CC2)n1,-2.39,10.4,4.2,-5.86,-4.68,4.27,10.3,19.4,7.77,14.6,-7.8
CC(=O)N1CCN(C(=O)CN2CCc3c(ncn3C3CC3)C2)CC1,-0.513,19,-1.56,-4.08,1.33,5.38,17.5,11.7,1.04,5.06,-19.7
CCS(=O)(=O)CCn1ccc(NC(=O)CCc2cccc(C)c2)n1,-1.95,5.41,2.06,-5.21,-3.91,-2.08,11.8,5.07,9.9,13.4,4.48
COCC1CN(S(C)(=O)=O)Cc2ncn(CC3CC3)c21 (configuration not stated),-4.92,13.5,-0.0233,-3.08,-5.38,0.248,14.2,27.2,4.3,8.64,-3.62
Cc1[nH]ncc1C(=O)N1CCCC(n2cncn2)C1 (configuration not stated),-6.67,1.27,7.75,26.4,-0.308,3.23,4.63,9.83,1.04,0,-6.77
COCC(=O)N1CCC(c2nccn2CC2CC2)CC1,0.53,10.8,-6.45,8.36,5.41,8.57,19.8,-2.14,6.88,19.5,-2.23
Cc1cnn(CC(C)NCc2csc(-c3cnn(C)c3)n2)c1 (configuration not stated),-0.0815,19,-6.28,-4.12,-4.41,0.645,20.6,14,7.29,-10.1,-26.4
CC(C)c1nc(CN(C)C2CCN(Cc3nc(C4CC4)no3)C2)no1 (configuration not stated),4.92,11,-9.72,4.44,-8.42,1.36,18.8,22.3,3.23,10,-6.06
COc1ccc(NC(=O)CCc2c(C)nc3cc(O)nn3c2C)cn1,-3.54,0,-317,9.4,6.18,0.356,8.62,25.5,7.77,21.9,-8.7
Cc1nc(C2CCCN2CC(=O)NCCc2ccsc2)no1 (configuration not stated),-2.17,16.2,-10.4,13.2,5.11,3.51,10.4,-5.59,6.93,18.3,-8.06
O=C(Nc1ccccc1F)N1CCN(Cc2noc(C3CC3)n2)CC1,-1.58,11.4,5.8,0.391,-2.36,4.09,8.4,4.54,5.21,20.2,-23.3
COC(=O)C(C)(C)NC(=O)C1CC(=O)N(C2CCCC2)C1 (configuration not stated),-0.563,11,-0.48,5.96,3.17,-2.79,9.85,26.3,11.5,25.9,-1.54
Cc1nc(CNC(=O)NCCc2ccc(N(C)C)cc2)cs1,-4.53,10.8,6.12,13.5,1.23,-5.61,-1.98,-15.3,9.36,18.5,-10.4
CCc1n[nH]c(C2CN(C(=O)CCc3cccs3)CCO2)n1 (configuration not stated),-5.44,11.4,-4.01,-7.1,1.74,0.645,8.23,1.68,4.17,12.7,-38.8
N#CCCN(CCC#N)C(=O)CN1CCCC1Cc1cccc(F)c1 (configuration not stated),-3.46,0,-6.01,-7.53,3.32,1.25,24.6,-17.1,7.92,8.54,0.083
COCCNC(=O)c1ccc(C)c(-n2cccc2)c1,2.25,13.2,4.41,-4.12,-3.8,-2.37,14.3,-4.52,7.45,7.79,-3.58
CC(CN1CCC2(CC1)c1nc[nH]c1CCN2S(C)(=O)=O)C(F)(F)F (configuration not stated),-5.83,4.17,-4.55,0.526,-2.62,-1.77,8.07,-8.95,3.16,2.56,-1.32
CCc1nc(CCNC(=O)C2CCOC2)sc1C (configuration not stated),-4.95,8.11,-4.04,10.6,1.76,3.75,5.5,9.42,6.93,8.54,-0.947
NC(=O)C1CCN(C(=O)c2cccc(CN3CCOCC3)c2)CC1,-0.727,6.94,4.41,25.6,4.57,2.21,0.702,-3.07,1.05,0,79
COc1cccc(F)c1C(=O)N1C[C@@H](CN(C)CCO)[C@@H](CO)C1,-8.11,5.2,-2.26,3.34,-2.26,-5.52,2.16,-11,2.15,8.64,-0.727
